# Results filed as inconclusive are left out. The source made the active and inactive calls. The calls were made as follows: active = hit-call score of the fitted dose curve at least 0.9, where 1 is the maximum; inconclusive = response in the unintended direction; inactive = score below 0.9.
# Target: human Serotonin Transporter (SERT), SLC6A4 (gene 6532) (UniProt P31645)
# Assay: NVS_TR_hSERT: NovaScreen (NVS) Transporter Assay for human Serotonin Transporter (SERT) (AID 2283372)
# Experimental: NVS_TR_hSERT is a biochemical, single-readout assay that uses extracted gene-proteins from Human platelet membranes in a tissue-based cell-free assay. Measurements were taken 1 hour after chemical dosing in a 96-well plate.NVS_TR_hSERT is one of one assay component(s) measured or calculated from the NVS_TR_hSERT assay. It is designed to make measurements of radioligand binding, a form of binding reporter, as detected with scintillation counting signals by Filter-based radiodetection technology.Data from the assay component NVS_TR_hSERT was analyzed into 1 assay endpoint. This assay endpoint, NVS_TR_hSERT, was analyzed in the positive analysis fitting direction relative to DMSO as the negative control and baseline of activity. Using a type of binding reporter, loss-of-signal activity can be used to understand changes in the binding as they relate to the gene SLC6A4. Furthermore, this assay endpoint can be referred to as a primary readout, because the performed assay has only produced 1 assay endpoint. To generalize the intended target to other relatable targets, this assay endpoint is annotated to the transporter intended target family, where the subfamily is neurotransmitter transporter.
# (§1) Binding assays used specific radioligands (tritiated, iodinated) with non-radioactive competitive displacement ligands in agonist or antagonist protocols (as indicated) and various reference compounds and inhibitors to titrate specific binding to receptors and transporters. Most enzyme assays (CYPs, kinases, phosphatases, proteases, HDACs) used recombinant protein and specific substrates (fluorescence mostly, some colorimetric and radioactive) and inhibitors, followed by a biochemical separation of substrate and product. All assays for the biochemical HTS were initially run in duplicate at a single concentration (10 uM for CYP450 assays and 25 uM for all others). […] Each assay was run with positive and negative controls, and concurrent controls on every plate. The follow-up (secondary) screen tested active chemical-pairs in concentration series, as well as a few additional assays not tested in the primary screen, some selected negative inactives, and several cases re-run in the concentration series for confirmatory purposes.
# Chain of human Serotonin Transporter (SERT), SLC6A4 (gene 6532) (P31645 whole entry, looked up): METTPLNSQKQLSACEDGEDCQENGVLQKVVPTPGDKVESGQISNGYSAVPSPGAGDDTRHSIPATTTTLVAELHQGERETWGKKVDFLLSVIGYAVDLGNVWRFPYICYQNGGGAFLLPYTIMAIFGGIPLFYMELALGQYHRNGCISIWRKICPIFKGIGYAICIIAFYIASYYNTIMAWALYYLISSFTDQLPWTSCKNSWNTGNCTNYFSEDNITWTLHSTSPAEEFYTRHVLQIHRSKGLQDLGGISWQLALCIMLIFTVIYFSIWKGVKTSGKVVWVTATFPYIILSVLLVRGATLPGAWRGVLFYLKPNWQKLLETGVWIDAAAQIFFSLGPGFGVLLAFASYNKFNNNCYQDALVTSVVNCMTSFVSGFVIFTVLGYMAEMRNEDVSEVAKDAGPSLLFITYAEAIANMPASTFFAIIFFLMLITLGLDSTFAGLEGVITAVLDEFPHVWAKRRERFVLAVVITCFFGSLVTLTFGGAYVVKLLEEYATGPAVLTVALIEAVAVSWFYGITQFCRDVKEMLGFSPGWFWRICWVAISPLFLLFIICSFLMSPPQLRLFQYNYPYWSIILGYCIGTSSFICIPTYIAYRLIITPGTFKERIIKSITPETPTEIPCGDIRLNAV
Structure (SMILES),outcome,AC50
CCOc1nc(F)cc2nc(S(=O)(=O)Nc3c(Cl)cccc3Cl)nn12,inactive,
CNC(=O)Oc1cccc2ccccc12,inactive,
CC(C)N1C(=O)c2ccccc2NS1(=O)=O,inactive,
COP(=S)(OC)Oc1ccc([N+](=O)[O-])c(C)c1,,1.99 µM (active)
CCOC(=O)C(C)OC(=O)c1cc(Oc2ccc(C(F)(F)F)cc2Cl)ccc1[N+](=O)[O-] (stereo not drawn),inactive,

# Target: human Dopamine Transporter (DAT), SLC6A3 (gene 6531) (UniProt Q01959)
# Sequence (Q01959 whole entry, looked up): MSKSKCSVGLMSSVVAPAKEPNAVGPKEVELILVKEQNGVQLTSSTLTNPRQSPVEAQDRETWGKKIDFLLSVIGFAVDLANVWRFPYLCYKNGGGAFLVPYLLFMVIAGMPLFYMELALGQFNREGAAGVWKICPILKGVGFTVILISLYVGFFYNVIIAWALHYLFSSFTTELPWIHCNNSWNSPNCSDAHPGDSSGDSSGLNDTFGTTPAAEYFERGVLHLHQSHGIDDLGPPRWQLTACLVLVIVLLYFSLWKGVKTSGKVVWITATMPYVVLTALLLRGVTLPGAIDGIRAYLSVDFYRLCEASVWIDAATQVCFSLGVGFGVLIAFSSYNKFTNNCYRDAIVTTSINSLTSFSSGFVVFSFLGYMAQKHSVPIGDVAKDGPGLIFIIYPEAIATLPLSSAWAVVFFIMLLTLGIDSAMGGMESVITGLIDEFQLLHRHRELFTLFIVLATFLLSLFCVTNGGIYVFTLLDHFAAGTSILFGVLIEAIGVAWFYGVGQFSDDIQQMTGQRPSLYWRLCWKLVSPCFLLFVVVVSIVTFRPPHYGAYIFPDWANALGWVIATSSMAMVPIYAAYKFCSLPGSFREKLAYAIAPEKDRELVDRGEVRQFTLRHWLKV
# Assay: NVS_TR_hDAT: NovaScreen (NVS) Transporter Assay for human Dopamine Transporter (DAT) (AID 2283374);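 also: activity means loss of bound radioligand signal relative to DMSO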
# In short: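 Cell-free radioligand displacement binding at human DAT, 1 h after dosing, with filtration and scintillation counting. Primary screen in duplicate at 25 uM, actives then in concentration series. Loss of bound signal versus DMSO scored.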
Structure (SMILES),outcome,AC50
CSC(=O)c1c(C(F)F)nc(C(F)(F)F)c(C(=O)SC)c1CC(C)C,inactive,
CC1(C)C(C(=O)OC(C#N)c2cccc(Oc3ccccc3)c2)C1(C)C (stereo not drawn),,9.99 µM (active)
C=C(C)CN(CC)c1c([N+](=O)[O-])cc(C(F)(F)F)cc1[N+](=O)[O-],,7.64 µM (active)
CCN(CC)C(=O)C(C)Oc1cccc2ccccc12 (stereo not drawn),,10.4 µM (active)
CC1(C)CCC(=Cc2ccc(Cl)cc2)C1(O)Cn1cncn1 (stereo not drawn),,0.545 µM (active)
CC1(C)CON(Cc2ccccc2Cl)C1=O,,6.47 µM (active)
CC1(C)C(C=C(Cl)Cl)C1C(=O)OC(C#N)c1cccc(Oc2ccccc2)c1 (stereo not drawn),,6.48 µM (active)
COC(=O)N(C(=O)N1CO[C@@]2(C(=O)OC)Cc3cc(Cl)ccc3C2=N1)c1ccc(OC(F)(F)F)cc1,inactive,
CC(C)(C)C(=O)C(Oc1ccc(Cl)cc1)n1cncn1 (stereo not drawn),,0.238 µM (active)
OC(c1ccc(Cl)cc1)(c1ccc(Cl)cc1)C(Cl)(Cl)Cl,,8.54 µM (active)
CCCCC(C#N)(Cn1cncn1)c1ccc(Cl)cc1 (stereo not drawn),,7.18 µM (active)
CCOc1cc(C(C)(C)C)ccc1C1COC(c2c(F)cccc2F)=N1 (stereo not drawn),inactive,
CCOP(=O)(OCC)Oc1nc(Cl)c(Cl)cc1Cl,inactive,
COP(=S)(OC)Oc1ccc([N+](=O)[O-])c(C)c1,,4.96 µM (active)
CC(C)=CC1C(C(=O)OCc2coc(Cc3ccccc3)c2)C1(C)C (stereo not drawn),,25 µM (active)
CCOC(=O)C(C)OC(=O)c1cc(Oc2ccc(C(F)(F)F)cc2Cl)ccc1[N+](=O)[O-] (stereo not drawn),,7.94 µM (active)
CCCCC(O)(Cn1cncn1)c1ccc(Cl)cc1Cl (stereo not drawn),,2.25 µM (active)
Cc1cc(C)nc(Nc2ccccc2)n1,,25 µM (active)

# Target: rat Serotonin Transporter (SERT), Slc6a4 (gene 25553) (UniProt P31652)
# Sequence (P31652 whole entry, looked up): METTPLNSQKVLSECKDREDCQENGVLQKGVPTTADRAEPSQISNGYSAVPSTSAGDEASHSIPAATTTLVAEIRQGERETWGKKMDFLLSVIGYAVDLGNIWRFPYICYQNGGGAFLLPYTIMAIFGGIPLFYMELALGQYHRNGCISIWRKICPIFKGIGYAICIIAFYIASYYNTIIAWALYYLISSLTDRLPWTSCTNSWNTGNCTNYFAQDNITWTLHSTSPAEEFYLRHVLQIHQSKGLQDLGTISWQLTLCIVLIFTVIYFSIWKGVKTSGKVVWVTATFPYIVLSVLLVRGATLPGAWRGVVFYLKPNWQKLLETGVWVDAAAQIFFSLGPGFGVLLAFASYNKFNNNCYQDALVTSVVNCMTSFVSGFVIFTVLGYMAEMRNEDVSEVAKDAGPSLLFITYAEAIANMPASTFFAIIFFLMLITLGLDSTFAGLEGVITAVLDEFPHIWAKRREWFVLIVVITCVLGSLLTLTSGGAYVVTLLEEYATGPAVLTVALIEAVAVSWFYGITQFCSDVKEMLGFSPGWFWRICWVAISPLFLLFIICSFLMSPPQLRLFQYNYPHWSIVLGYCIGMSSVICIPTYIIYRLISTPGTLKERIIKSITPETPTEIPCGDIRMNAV
# Assay: NVS_TR_rSERT: NovaScreen (NVS) Transporter Assay for rat Serotonin Transporter (SERT) (AID 2283375)
# In short: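 Rat forebrain membranes were incubated with test chemical for 1 hour; radioligand binding to SERT was measured by filter-based scintillation counting. Primary screen ran in duplicate at 25 uM, with actives followed up in concentration series; DMSO served as negative control.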
Structure (SMILES),outcome,AC50
CCOc1nc(F)cc2nc(S(=O)(=O)Nc3c(Cl)cccc3Cl)nn12,inactive,
C=C(C)CN(CC)c1c([N+](=O)[O-])cc(C(F)(F)F)cc1[N+](=O)[O-],inactive,
CNC(=O)Oc1cccc2ccccc12,,7.36 µM (active)
COP(=S)(OC)Oc1ccc([N+](=O)[O-])c(C)c1,,3.37 µM (active)
CCOC(=O)C(C)OC(=O)c1cc(Oc2ccc(C(F)(F)F)cc2Cl)ccc1[N+](=O)[O-] (stereo not drawn),inactive,

# Target: Norway rat Vesicular Monoamine Transporter (VMAT2), neurotransmitter transporter, Slc18a2 (gene 25549) (UniProt Q01827)
# Sequence (Q01827 whole entry, looked up): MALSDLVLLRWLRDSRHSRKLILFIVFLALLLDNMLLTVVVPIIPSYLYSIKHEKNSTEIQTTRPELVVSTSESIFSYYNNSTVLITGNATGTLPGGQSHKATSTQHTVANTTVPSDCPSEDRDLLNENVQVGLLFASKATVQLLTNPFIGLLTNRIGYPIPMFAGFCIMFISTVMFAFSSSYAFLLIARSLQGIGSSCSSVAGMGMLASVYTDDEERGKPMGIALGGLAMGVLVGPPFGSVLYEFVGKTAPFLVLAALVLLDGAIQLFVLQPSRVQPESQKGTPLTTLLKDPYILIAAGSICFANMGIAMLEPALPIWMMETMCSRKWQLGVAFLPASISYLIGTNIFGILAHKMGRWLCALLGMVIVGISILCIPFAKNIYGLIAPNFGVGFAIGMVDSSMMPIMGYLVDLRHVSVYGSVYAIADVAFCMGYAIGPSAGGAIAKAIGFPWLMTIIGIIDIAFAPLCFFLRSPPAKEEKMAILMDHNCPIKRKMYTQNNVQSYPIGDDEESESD
# Assay: NVS_TR_rVMAT2: NovaScreen (NVS) Transporter Assay for Norway rat Vesicular Monoamine Transporter (VMAT2), neurotransmitter transporter (AID 2283376);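 also: actives lower the bound radioligand signal below the DMSO level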
# In short: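 Radioligand displacement binding on rat forebrain tissue preparation, filter-based scintillation read-out 1 hour after dosing. Primary screen in duplicate at 25 uM, then concentration series for actives; loss of signal versus DMSO.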
Structure (SMILES),outcome,AC50
N#Cc1c[nH]cc1-c1cccc2c1OC(F)(F)O2,inactive,
CCOP(=S)(OCC)Oc1nc(Cl)n(C(C)C)n1,inactive,
CC(C)NC(=O)N1CC(=O)N(c2cc(Cl)cc(Cl)c2)C1=O,inactive,
Clc1nc(Cl)nc(Nc2ccccc2Cl)n1,inactive,
CCCCC(O)(Cn1cncn1)c1ccc(Cl)cc1Cl (stereo not drawn),,15 µM (active)
Cc1cc(C)nc(Nc2ccccc2)n1,inactive,

# Target: human Norepinephrine Transporter (NET), SLC6A2 (gene 6530) (UniProt P23975)
# Sequence (P23975 whole entry, looked up): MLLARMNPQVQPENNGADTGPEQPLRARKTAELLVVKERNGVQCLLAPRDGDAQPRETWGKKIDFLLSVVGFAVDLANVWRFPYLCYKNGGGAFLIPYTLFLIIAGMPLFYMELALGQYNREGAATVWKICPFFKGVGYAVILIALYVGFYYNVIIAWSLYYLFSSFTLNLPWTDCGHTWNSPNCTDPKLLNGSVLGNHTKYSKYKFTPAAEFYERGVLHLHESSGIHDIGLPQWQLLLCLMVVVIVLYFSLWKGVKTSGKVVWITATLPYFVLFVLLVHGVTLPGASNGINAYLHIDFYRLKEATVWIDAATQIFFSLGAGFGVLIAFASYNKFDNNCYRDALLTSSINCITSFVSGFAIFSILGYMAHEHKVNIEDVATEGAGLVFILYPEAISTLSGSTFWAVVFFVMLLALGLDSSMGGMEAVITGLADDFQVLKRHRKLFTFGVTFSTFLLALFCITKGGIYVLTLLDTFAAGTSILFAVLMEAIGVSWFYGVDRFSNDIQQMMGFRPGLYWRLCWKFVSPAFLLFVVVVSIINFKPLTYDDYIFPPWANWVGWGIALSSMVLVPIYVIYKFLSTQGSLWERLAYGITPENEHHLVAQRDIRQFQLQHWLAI
# Assay: NVS_TR_hNET: NovaScreen (NVS) Transporter Assay for human Norepinephrine Transporter (NET) (AID 2283377);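 also: displacement of radioligand from human NET seen as loss of scintillation signal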
# In short: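 Cell-free radioligand binding using CHO-derived membrane protein expressing human NET, read by filter scintillation counting 1 h after dosing; loss of signal vs DMSO. Initial duplicate screen at 25 uM, actives retested in concentration series.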
row,Structure (SMILES),AC50
1,O=P(O)(O)CCCl,10.6 µM (active)
2,Cn1c(-c2ccccc2)cc(-c2ccccc2)[n+]1C,2.75 µM (active)
3,C=C(C)CN(CC)c1c([N+](=O)[O-])cc(C(F)(F)F)cc1[N+](=O)[O-],7.07 µM (active)
4,Cc1c(COC(=O)[C@@H]2[C@H](/C=C(\Cl)C(F)(F)F)C2(C)C)cccc1-c1ccccc1,0.345 µM (active)
5,CC1(C)C(C=C(Cl)Cl)C1C(=O)OC(C#N)c1cccc(Oc2ccccc2)c1 (stereo not drawn),12.2 µM (active)
6,CC(C)N1C(=O)c2ccccc2NS1(=O)=O,14.2 µM (active)
7,CC(C)=CC1C(C(=O)OCc2coc(Cc3ccccc3)c2)C1(C)C (stereo not drawn),10.2 µM (active)
8,CCCCC(O)(Cn1cncn1)c1ccc(Cl)cc1Cl (stereo not drawn),13.3 µM (active)
9,Cc1cc(C)nc(Nc2ccccc2)n1,4.72 µM (active)

# Target: mouse Estrogen Receptor alpha (Era), Esr1 (gene 13982) (UniProt P19785)
# Sequence (P19785 whole entry, looked up): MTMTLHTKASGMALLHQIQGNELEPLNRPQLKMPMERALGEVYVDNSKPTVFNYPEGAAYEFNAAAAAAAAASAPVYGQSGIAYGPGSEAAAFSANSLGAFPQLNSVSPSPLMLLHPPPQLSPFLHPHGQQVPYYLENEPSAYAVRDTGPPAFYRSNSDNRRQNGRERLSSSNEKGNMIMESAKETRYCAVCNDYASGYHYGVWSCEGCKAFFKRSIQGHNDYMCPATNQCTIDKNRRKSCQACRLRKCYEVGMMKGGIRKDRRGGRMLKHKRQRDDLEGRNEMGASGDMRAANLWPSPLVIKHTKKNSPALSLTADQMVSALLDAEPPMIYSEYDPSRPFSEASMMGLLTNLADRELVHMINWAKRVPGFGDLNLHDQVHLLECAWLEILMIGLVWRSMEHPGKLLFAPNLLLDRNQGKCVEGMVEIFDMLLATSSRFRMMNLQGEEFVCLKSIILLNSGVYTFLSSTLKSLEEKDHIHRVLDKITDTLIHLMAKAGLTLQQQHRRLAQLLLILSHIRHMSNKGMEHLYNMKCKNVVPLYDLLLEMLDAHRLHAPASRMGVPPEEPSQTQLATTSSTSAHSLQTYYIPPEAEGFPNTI
# Assay: NVS_NR_mERa: NovaScreen (NVS) Nuclear Receptor Binding Assay for mouse Estrogen Receptor alpha (Era) (AID 2283378);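 also: hit means loss of bound radioligand signal relative to DMSO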
# Experimental: NVS_NR_mERa is a biochemical, single-readout assay that uses extracted gene-proteins in a cell-free assay. Measurements were taken 18 hours after chemical dosing in a 96-well plate.NVS_NR_mERa is one of one assay component(s) measured or calculated from the NVS_NR_mERa assay. It is designed to make measurements of radioligand binding, a form of binding reporter, as detected with scintillation counting signals by Filter-based radiodetection technology.Data from the assay component NVS_NR_mERa was analyzed into 1 assay endpoint. This assay endpoint, NVS_NR_mERa, was analyzed in the positive analysis fitting direction relative to DMSO as the negative control and baseline of activity. Using a type of binding reporter, loss-of-signal activity can be used to understand changes in the binding as they relate to the gene Esr1. Furthermore, this assay endpoint can be referred to as a primary readout, because the performed assay has only produced 1 assay endpoint. To generalize the intended target to other relatable targets, this assay endpoint is annotated to the nuclear receptor intended target family, where the subfamily is steroidal.
# as §1
row,Structure (SMILES),outcome
1,CCCC(=NOCC)C1=C(O)CC(CC(C)SCC)CC1=O (stereo not drawn),inactive
2,COP(=S)(OC)SCn1nnc2ccccc2c1=O,inactive
3,CC1(C)CCC(=Cc2ccc(Cl)cc2)C1(O)Cn1cncn1 (stereo not drawn),inactive
4,CNC(=O)Oc1cccc2ccccc12,inactive
5,OC(c1ccc(Cl)cc1)(c1ccc(Cl)cc1)C(Cl)(Cl)Cl,inactive
6,COC(=O)NC(=S)Nc1ccccc1NC(=S)NC(=O)OC,inactive

# Target: Agonist Androgen Response Element (ARE), AR (gene 367) (UniProt P10275)
# Sequence (P10275 whole entry, looked up): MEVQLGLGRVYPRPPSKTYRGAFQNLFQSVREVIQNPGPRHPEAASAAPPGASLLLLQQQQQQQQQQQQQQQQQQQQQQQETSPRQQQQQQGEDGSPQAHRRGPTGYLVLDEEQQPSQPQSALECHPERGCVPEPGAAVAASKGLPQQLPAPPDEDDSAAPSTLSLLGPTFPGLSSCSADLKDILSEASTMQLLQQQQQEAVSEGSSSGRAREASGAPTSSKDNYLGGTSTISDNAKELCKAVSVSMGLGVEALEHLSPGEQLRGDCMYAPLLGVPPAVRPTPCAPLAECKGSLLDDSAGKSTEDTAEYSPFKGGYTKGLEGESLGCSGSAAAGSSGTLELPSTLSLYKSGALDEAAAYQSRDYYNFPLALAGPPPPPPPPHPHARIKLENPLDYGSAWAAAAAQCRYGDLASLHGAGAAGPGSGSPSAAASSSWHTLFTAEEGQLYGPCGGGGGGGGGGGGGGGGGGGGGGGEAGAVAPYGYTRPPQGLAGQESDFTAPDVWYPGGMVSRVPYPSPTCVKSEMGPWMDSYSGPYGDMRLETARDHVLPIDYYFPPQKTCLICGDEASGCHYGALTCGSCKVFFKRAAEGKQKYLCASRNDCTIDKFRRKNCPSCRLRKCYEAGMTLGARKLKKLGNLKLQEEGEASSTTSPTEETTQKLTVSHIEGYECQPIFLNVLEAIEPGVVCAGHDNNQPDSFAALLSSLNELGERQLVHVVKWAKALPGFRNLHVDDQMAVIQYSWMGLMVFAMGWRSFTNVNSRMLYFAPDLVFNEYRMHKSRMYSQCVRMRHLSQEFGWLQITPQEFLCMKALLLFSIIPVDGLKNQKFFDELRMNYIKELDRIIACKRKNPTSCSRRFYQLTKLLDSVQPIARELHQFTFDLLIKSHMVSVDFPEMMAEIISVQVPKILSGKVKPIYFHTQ
# Assay: OT_AR_ARELUC_AG_1440: Odyssey Thera (OT) 24-hour CHO-K1 Luciferase Assay for Agonist Androgen Response Element (ARE) (AID 2283379)
# In short: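 CHO-K1 cells carrying an ARE-driven luciferase reporter were exposed to compounds for 24 h. Luminescence was then read after adding a D-luciferin/ATP mix, and activity was scored as a gain in signal over DMSO vehicle.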
row,Structure (SMILES),outcome
1,COc1ccc(-c2ccccc2)cc1NNC(=O)OC(C)C,inactive
2,COC(=O)c1c(C(F)F)nc(C(F)(F)F)c(C2=NCCS2)c1CC(C)C,inactive
3,COP(=S)(OC)SCn1nnc2ccccc2c1=O,inactive
4,CC1(C)CCC(=Cc2ccc(Cl)cc2)C1(O)Cn1cncn1 (stereo not drawn),inactive
5,COC(=O)N(C(=O)N1CO[C@@]2(C(=O)OC)Cc3cc(Cl)ccc3C2=N1)c1ccc(OC(F)(F)F)cc1,inactive
6,Cc1cnc(C2=NC(C)(C(C)C)C(=O)N2)c(C(=O)O)c1 (stereo not drawn),inactive
7,COCc1cnc(C2=NC(C)(C(C)C)C(=O)N2)c(C(=O)O)c1 (stereo not drawn),inactive
8,CCOP(=O)(OCC)Oc1nc(Cl)c(Cl)cc1Cl,inactive
9,CCCCC(O)(Cn1cncn1)c1ccc(Cl)cc1Cl (stereo not drawn),inactive

# From PubChem BioAssay (EPA / NIEHS)
